Drawing on PubChem BioAssay (Tox21), this text covers Potency and outcome for seven molecules.

Experiment [1] can be described thus: qHTS assay to identify small molecule agonists of the estrogen receptor alpha (ER-alpha) signaling pathway in the presence of an antagonist - cell viability counter screen (AID 1259386).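 Note: cells exposed to compounds for 22 h at 37 °C before the viability read; nearly all actives have a fitted effect of over 30% in size.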 Note: potency is the fitted concentration of half-maximal effect. In short, it runs like this: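 Viability counter screen using VM7Luc4E2 (full-length ER-alpha, four ERE-luciferase). The cells were treated with compounds alongside ICI-182,780 10.0nM for 22hr, and live-cell protease fluorescence was quantified with CellTiter-Fluor.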
(In general: Quantitative high-throughput screening tests each substance at several concentrations.)

Experiment [2] concerns the target Progesterone receptor (Homo sapiens) (UniProt P06401). The experiment is described as follows: qHTS assay to identify small molecule agonists of the progesterone receptor (PR) signaling pathway (AID 1346784; calls by dose curve; note: nearly all actives have a fitted effect of over 30% in size). In short, it runs like this: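 Compounds were tested for PR agonism in HEK 293T cells bearing a beta-lactamase gene under UAS control. Treatment lasted 16 hr at 37C; signal came from fluorescence of a FRET substrate.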

Experiment [3] has the same target. The experiment is described as follows: qHTS assay to identify small molecule antagonists of the progesterone receptor (PR) signaling pathway (AID 1346795; active = well fitted inhibition curve with a large enough effect in the signal ratio in the repeat runs, not every such curve was filed as active; the % refers to the signal ratio). The gist of the method: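 In HEK293T cells bearing the PR-UAS-bla reporter, compound effects on promegestone-driven (1 nM) beta-lactamase expression are assessed after 16 hr using a fluorescent FRET substrate incubated 2 hr at room temperature.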

Experiment [4] is described as follows: qHTS assay to identify small molecule antagonists of the TGF-beta/Smad signaling pathway - cell viability counter screen (AID 1346824). Note: nearly all actives have a fitted effect of over 50% in size. Note: potency is the fitted concentration of half-maximal effect. The gist of the method: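 SBE-bla HEK 293T cells, incubated overnight, then compound plus 0.25 ng/mL TGF-beta1 (stock added) for 5 hr at 37 C. Viability was read in the same wells by CellTiter-Glo luminescence after 30 min at room temperature.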

Experiment [5] in a line: qHTS assay to identify small molecule agonists of the TGF-beta/Smad signaling pathway - cell viability counter screen (AID 1346829). Note: nearly all actives have a fitted effect of over 45% in size. Note: potency is the fitted concentration of half-maximal effect. The gist of the method: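 SBE-bla HEK 293T cells plated overnight, compound exposure 5 hr at 37 C. Viability read in the same wells by CellTiter-Glo luminescence after 30 min at room temperature, following the beta-lactamase read.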
Experiment [6] can be described thus: qHTS assay to identify small molecule agonists of the TGF-beta/Smad signaling pathway (AID 1346859; active = well fitted activation curve with a large enough effect in the signal ratio in the repeat runs, not every such curve was filed as active; the % refers to the signal ratio; note: series mostly up to about 77 µM). In short, it runs like this:
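Each well held 4,000 SBE-bla HEK 293T cells incubated overnight before compound addition; 5 hr later the cleavable FRET substrate went on for 2 hr at room temperature, and fluorescence was read at two emissions.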

For experiment [7], the target named is Thyrotropin-releasing hormone receptor (Homo sapiens) (UniProt P34981). Nature of the experiment: qHTS assay to identify small molecule antagonists of the thyrotropin-releasing hormone receptor (TRHR) signaling pathway (AID 1346877; active = well fitted inhibition curve with a large enough effect in the repeat runs, not every such curve was filed as active; note: series mostly up to about 51 µM). The gist of the method:
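Following an 18 h incubation at 37 °C and a 2 h calcium dye load, TRHR-HEK293 cells were exposed to compound (5 min, room temperature) and challenged with TRH, 1 nM final.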

For experiment [8] the target is unchanged. The experiment is described as follows: qHTS assay to identify small molecule agonists of the thyrotropin-releasing hormone receptor (TRHR) signaling pathway (AID 1346891; calls by dose curve; note: series mostly up to about 58 µM). In short, it runs like this: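 Screening of agonists relied on calcium signalling in HEK293 cells expressing human TRHR: dye loading 2 h at 37 °C preceded compound addition and a 3-min fluorescence time course.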

The nature of experiment [9]: Human pregnane X receptor (PXR) small molecule agonists, qHTS cell viability counter screen (AID 1346977). Note: nearly all actives have a fitted effect of over 50% in size. Note: potency is the fitted concentration of half-maximal effect. The gist of the method: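 Tox21 qHTS format; PXR-Luc HepG2, 2,000/well, charcoal-stripped FBS 5%. Cpd exposure 24hr. Read: CellTiter-Fluor fluorescence, multiplexed with luciferase.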
The nature of experiment [10]: Caspase-3/7 induction in HepG2 cells by small molecules, qHTS assay (AID 1346978). Note: nearly all actives have a fitted effect of over 15% in size. The gist of the method:
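Wild-type HepG2 cells, 2,000/well, settled 5 hr at 37 C and 5% CO2, then compound-treated for 17 hr; caspase-3/7 activity read by luminescent Caspase-Glo 3/7 after 30 min at room temperature.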

A short description of experiment [11]: Caspase-3/7 induction in CHO-K1 cells by small molecules, qHTS cell viability counter screen (AID 1346979). Note: nearly all actives have a fitted effect of over 35% in size. Note: potency is the fitted concentration of half-maximal effect. The gist of the method: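 CellTiter-Fluor viability check, qHTS format: wild-type CHO-K1, 16hr compound treatment, 1hr reagent incubation, fluorescence read.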
Experiment [12] is described as follows: Caspase-3/7 induction in CHO-K1 cells by small molecules, qHTS assay (AID 1346980). Note: nearly all actives have a fitted effect of over 15% in size. In short, it runs like this:
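Wild-type CHO-K1 cells exposed to compounds for 17hr at 37 C, 5% CO2. Caspase-3/7 activity then measured by Caspase-Glo 3/7 luminescence after 30min at room temperature.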

The nature of experiment [13]: Caspase-3/7 induction in HepG2 cells by small molecules, qHTS cell viability counter screen (AID 1346981). Note: nearly all actives have a fitted effect of over 30% in size. Note: potency is the fitted concentration of half-maximal effect. In short, it runs like this:
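Viability determined by CellTiter-Fluor fluorescence in HepG2 wells also used for the luminescent Caspase-Glo 3/7 read. Compounds were present for 16 hr at 37 C, 5% CO2 before reagent addition.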

Experiment [14] concerns the target Nuclear receptor subfamily 1 group I member 2 (Homo sapiens) (UniProt O75469). Nature of the experiment: Human pregnane X receptor (PXR) small molecule agonists, qHTS assay (AID 1346982). Note: nearly all actives have a fitted effect of over 35% in size. Note: potency is the fitted concentration of half-maximal effect. In short, it runs like this: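 Compound-induced hPXR transactivation of a CYP3A4 luciferase reporter was scored in HepG2 PXR-Luc cells over 24 hr at 37 C, 5% CO2, by luminescence.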

Experiment [15] deals with Cytochrome P450 2D6 (Homo sapiens) (UniProt P10635). The experiment is described as follows: Cytochrome P450 Family 2 Subfamily D Member 6 (CYP2D6) small molecule antagonists: luciferase reporter qHTS assay (AID 1671196). Note: nearly all actives have a fitted effect of over 50% in size. Note: potency is the fitted concentration of half-maximal effect. In short, it runs like this:
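Each well received CYP2D6 with its proluciferin substrate and chemical, sat 10 min, then got NADPH regeneration solution for 1 h at room temperature. Luminescence in RLU served as the activity measure.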

Experiment [16] can be described thus: qHTS assay to identify small molecule antagonists of the progesterone receptor (PR) signaling pathway - cell viability counter screen (AID 1346798). Note: series mostly up to about 92 µM; nearly all actives have a fitted effect of over 50% in size. The gist of the method:
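Following a 4 hr attachment, PR-UAS-bla HEK293T cells in charcoal-stripped FBS medium were exposed to compounds with R5020 for 16 hr; CellTiter-Glo was added and luminescence read after 30 min at room temperature.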

The nature of experiment [17]: qHTS assay to identify small molecule agonists of the progesterone receptor (PR) signaling pathway - cell viability counter screen (AID 1346799; calls by dose curve; note: nearly all actives have a fitted effect of over 45% in size). In short, it runs like this:
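Here, 3,000 PR-UAS-bla HEK293T cells per well were treated with compounds for 16 hr after a 6 hr preincubation at 37C and 5% CO2; cell viability is the CellTiter-Glo luminescence signal.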

Structures are written as SMILES. A number with no mark means an inactive call. Records with an inconclusive call do not appear. Activity calls are given as the source filed them. Unless noted, calls come from the whole dose curve; as a rule, active = well fitted curve in the direction sought with a large enough effect in the repeat runs; inconclusive = weak or mixed curves; inactive = no such curve, though single readings can be large; an effect the other way counts as inactive or inconclusive.

Chain of Progesterone receptor (Homo sapiens) (P06401 whole entry, looked up): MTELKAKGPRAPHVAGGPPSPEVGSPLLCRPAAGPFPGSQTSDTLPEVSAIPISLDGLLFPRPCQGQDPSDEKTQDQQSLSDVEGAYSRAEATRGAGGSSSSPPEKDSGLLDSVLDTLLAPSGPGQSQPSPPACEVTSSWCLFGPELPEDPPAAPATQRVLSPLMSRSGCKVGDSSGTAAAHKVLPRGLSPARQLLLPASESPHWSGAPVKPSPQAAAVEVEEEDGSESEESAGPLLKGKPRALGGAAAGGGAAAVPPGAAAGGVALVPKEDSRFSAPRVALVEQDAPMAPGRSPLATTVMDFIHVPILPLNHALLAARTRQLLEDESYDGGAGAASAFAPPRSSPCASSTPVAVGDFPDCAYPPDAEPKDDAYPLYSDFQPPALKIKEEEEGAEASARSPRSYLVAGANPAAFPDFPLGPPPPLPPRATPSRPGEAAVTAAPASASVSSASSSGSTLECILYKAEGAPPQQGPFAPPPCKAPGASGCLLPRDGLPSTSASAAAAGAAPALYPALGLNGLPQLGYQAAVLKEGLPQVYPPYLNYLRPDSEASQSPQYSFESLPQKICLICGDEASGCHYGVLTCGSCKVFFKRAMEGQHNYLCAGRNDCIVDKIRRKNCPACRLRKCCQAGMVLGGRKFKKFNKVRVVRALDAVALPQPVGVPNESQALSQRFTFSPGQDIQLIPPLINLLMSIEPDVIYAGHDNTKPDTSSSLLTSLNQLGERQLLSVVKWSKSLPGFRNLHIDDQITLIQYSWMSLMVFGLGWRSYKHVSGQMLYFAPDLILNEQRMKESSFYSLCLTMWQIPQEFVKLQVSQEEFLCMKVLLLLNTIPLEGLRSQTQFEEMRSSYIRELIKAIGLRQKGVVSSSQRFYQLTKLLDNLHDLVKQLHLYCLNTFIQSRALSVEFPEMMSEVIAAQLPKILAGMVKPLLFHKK
Chain of Cytochrome P450 2D6 (Homo sapiens) (P10635 whole entry, looked up): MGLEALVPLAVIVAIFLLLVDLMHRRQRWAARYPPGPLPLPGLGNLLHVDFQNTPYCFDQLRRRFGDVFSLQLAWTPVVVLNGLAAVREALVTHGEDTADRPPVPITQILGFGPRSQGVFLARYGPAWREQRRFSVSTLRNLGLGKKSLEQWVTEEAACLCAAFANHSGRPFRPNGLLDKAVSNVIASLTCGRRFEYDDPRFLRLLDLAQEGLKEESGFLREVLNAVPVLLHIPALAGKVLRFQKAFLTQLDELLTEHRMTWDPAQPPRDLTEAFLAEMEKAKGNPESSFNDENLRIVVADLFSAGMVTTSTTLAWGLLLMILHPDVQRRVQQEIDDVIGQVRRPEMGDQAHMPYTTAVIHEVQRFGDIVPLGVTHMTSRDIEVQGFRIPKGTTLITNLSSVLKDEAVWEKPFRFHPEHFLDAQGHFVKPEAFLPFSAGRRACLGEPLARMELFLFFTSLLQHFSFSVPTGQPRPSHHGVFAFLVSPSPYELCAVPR
Chain of Nuclear receptor subfamily 1 group I member 2 (Homo sapiens) (O75469 whole entry, looked up): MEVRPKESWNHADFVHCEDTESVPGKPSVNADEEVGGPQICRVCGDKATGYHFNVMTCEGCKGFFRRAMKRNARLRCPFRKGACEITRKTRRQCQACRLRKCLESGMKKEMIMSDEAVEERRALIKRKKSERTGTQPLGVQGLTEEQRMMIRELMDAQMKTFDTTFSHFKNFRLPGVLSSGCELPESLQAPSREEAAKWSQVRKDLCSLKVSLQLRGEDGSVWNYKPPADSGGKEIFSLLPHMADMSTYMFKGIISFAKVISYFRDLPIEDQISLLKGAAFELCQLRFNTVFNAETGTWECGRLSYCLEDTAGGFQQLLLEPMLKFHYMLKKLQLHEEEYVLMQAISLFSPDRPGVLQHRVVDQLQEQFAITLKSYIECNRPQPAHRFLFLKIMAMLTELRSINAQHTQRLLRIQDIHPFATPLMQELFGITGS
Chain of Thyrotropin-releasing hormone receptor (Homo sapiens) (P34981 whole entry, looked up): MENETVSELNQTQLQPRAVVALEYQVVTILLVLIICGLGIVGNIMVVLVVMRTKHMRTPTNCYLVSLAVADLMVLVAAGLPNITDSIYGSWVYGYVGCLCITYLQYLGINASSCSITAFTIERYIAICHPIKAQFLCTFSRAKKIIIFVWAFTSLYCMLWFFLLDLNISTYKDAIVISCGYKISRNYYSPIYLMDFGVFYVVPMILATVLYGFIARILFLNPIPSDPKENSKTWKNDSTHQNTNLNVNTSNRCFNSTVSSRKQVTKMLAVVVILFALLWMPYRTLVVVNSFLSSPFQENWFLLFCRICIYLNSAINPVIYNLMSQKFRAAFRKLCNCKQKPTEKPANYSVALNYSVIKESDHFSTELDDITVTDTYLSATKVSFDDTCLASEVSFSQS

As to `CCCCCCCCCCCC(=O)OCC(C)OC(=O)CCCCC(=O)O` (configuration not stated), the Potency result in [1], in experiment [2], in [3], in experiment [4], in experiment [5] and in experiment [6] was “inactive” throughout. The Potency result in [7], in experiment [9], in experiment [10], in experiment [11], in [12] and in [13] was “inactive” each time. Also, the Potency entry in [14] and in [15] was “inactive” throughout. For the same molecule, the call in experiment [8] was inactive.
In the case of `Cc1c(N)cccc1C(F)(F)F`, the Potency result in experiment [1], in experiment [2], in [3], in [4], in experiment [5] and in experiment [6] was “inactive” each time. The Potency result in [7], in experiment [9], in experiment [10], in experiment [11], in [12] and in experiment [14] was “inactive” in each case. Also, in experiment [15], the Potency entry is “inactive”. For the same molecule, in [8], the outcome was inactive.
For the molecule `Cl[Si](Cl)(c1ccccc1)c1ccccc1`, the Potency result in experiment [1], in experiment [2], in experiment [16], in [17], in experiment [4] and in experiment [5] was “inactive” throughout. Moreover, the Potency entry in [6], in experiment [7], in experiment [9], in experiment [10], in [11] and in experiment [12] was “inactive” in each case. The outcome in experiment [8] was inactive.
`O=C(O)c1cc(O)c2ccccc2c1O`: the Potency was 27.3 µM (active) in experiment [1]; 4.9 µM (active) in [4]; 3.09 µM (active) in experiment [5]; 7.7 µM (active) in experiment [9]; 6.11 µM (active) in experiment [11]; 9.69 µM (active) in experiment [13]. For the same molecule, the Potency in [14] was 1.93 µM (active); in [15], 35.6 µM (active). The Potency entry in experiment [2], in experiment [16], in [17], in experiment [7], in experiment [10] and in experiment [12] was “inactive” throughout. Also, the call in experiment [8] was inactive.
For `Clc1nnc(Cl)c2ccccc12`, the Potency entry in experiment [1], in [2], in [16], in [4], in [5] and in [6] was “inactive” throughout. The Potency result in [7], in experiment [9], in experiment [10], in experiment [11], in experiment [12] and in [13] was “inactive” in each case.
As for `Nc1nc(-c2ccccc2)cs1`, the Potency result in [1], in [2], in [16], in experiment [4], in experiment [5] and in experiment [6] was “inactive” in each case. In addition, the Potency result in experiment [7], in [9], in experiment [10], in experiment [11] and in experiment [13] was “inactive” in each case. For the same molecule, in experiment [8], the molecule was called inactive. In addition, the Potency in [14] was 27.2 µM (active); in [15], 12.6 µM (active).
With `Fc1ccc(C(c2ccc(F)cc2)N2CCNCC2)cc1`, the Potency entry in [1], in experiment [2], in [3], in experiment [5], in experiment [6] and in [7] was “inactive” in each case. Moreover, the Potency result in [9], in experiment [10], in experiment [11], in [12], in experiment [13] and in [14] was “inactive” throughout. Further, in experiment [8], the outcome was inactive. The Potency in experiment [15] was 2.19 µM (active).
